DT40 TDP1 CPT = DT40-hTDP1 cell growth loss with CPT | chicken DT40 Tdp1-/-;hTDP1 cells + 20 nM CPT, ATP luminescence, 48 h | Potency, µM (top dose mostly 46.2 µM), hits mostly inhibitors | actives 12% (n = 420,000) | AID 686979; further: nearly all actives have a fitted effect of over 55% in size
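Chicken DT40 Tdp1-/- cells stably complemented with human TDP1 were seeded at 400 cells/well in medium containing 20 nM camptothecin, exposed to pin-transferred compounds, and grown at 37 °C for at least 48 hr. Viability was read as ATP luminescence.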
SW480 rerep = induces DNA re-replication in SW480 colon adenocarcinoma cells; SW480 DNA re-replication, Hoechst DNA content imaging, 48 h; Potency, µM (highest dose often 46.1 µM), usual class: activators; actives 1.8% (n = 340,000); AID 624297; further: nearly all actives have a fitted effect of over 55% in size
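Compounds, transferred as 23 nL by pin tool, were incubated with cells for 48 hr; DNA content per nucleus was then quantified by Hoechst staining and fluorescence plate imaging.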
MCF10A rerep = DNA re-replication induction in MCF 10a cells | Potency, µM (highest dose often 46.1 µM), usual class: activators | AID 624296 | MCF 10A DNA re-replication, Hoechst nuclear intensity, 48 h | actives 2.9% (n = 350,000); further: nearly all actives have a fitted effect of over 50% in size
TDP1 cell noCPT = qHTS for Inhibitors of human tyrosyl-DNA phosphodiesterase 1 (TDP1): qHTS in cells in absence of CPT; Potency, µM (top dose mostly 46.2 µM), usual class: inhibitors; DT40 Tdp1-/- hTDP1 cells, no CPT, ATP luminescence, 48 h; AID 686978, 2013; actives 15% (n = 420,000); further: nearly all actives have a fitted effect of over 55% in size
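Chicken DT40 Tdp1-/- cells stably complemented with human TDP1 were seeded at 400 cells/well with DMSO in place of 20 nM camptothecin. After compound pinning, cells grew at least 48 hr at 37 °C; viability read by CellTiter-Glo luminescence.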
IL1B secr inh = inhibitors of inflammasome signaling (IL-1 beta secretion); actives 4.7% (n = 360,000); AID 743279; THP-1 LPS/ATP IL-1B secretion, AlphaLISA, 16 h; stronger effect = lower value; activity change, % at 57.5 µM; in the data active means activity change below about -50%; inconclusive means mostly about -30% to -49%
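THP-1 cells pretreated 1 hr with compounds (up to 57.5 uM final), then stimulated with LPS (250 ng/mL final) plus ATP (1.25 mM final); secreted IL-1B measured by AlphaLISA after 16 hr, decreased signal indicating inhibition.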
Chronic BCR inh = chronic active BCR signaling inhibition; ABC-DLBCL IkBa-CBG/CBR reporter, luminescence ratio, 4 h; Potency, µM (top dose mostly 46.1 µM), hits mostly inhibitors; actives 0.05% (n = 340,000); AID 493014; active means well fitted inhibition curve with a large enough effect in the signal ratio, with a control signal flat, not every such curve was filed as active; inconclusive means small, poorly fitted or top-dose-only effect, or effect the other way, or a change in a side signal; the % refers to the signal ratio
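TMD8 human ABC-DLBCL cells with doxycycline-inducible IκBα–green luciferase fusion and unfused red luciferase, in 0.5% FBS medium; compounds up to 46 uM, 4 h at 37C. Green/red luminescence ratio, filter-overlap corrected, fitted to concentration-response curves.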
A number is an active result; . = inactive; ? = inconclusive; / = no result given; ! = not confirmed by another sample; [ ] = remark or other dose. A selection: hits, their analogues and other compounds. The true share with any hit is near 19%. Unless noted, the call rests on the fitted dose curve; in most records, active means well fitted curve in the direction sought with a large enough effect; inconclusive means small, poorly fitted or top-dose-only effect, or another doubt; inactive means no such curve, though single readings can be large; an effect the other way counts as inactive or inconclusive.

SMILES	DT40 TDP1 CPT	SW480 rerep	MCF10A rerep	TDP1 cell noCPT	IL1B secr inh	Chronic BCR inh
Cc1nn(CC(=O)NC(=O)c2ccccc2)c(C)c1[N+](=O)[O-]	.	?	?	.	.	.
Cc1cccn2c(=O)c3cc(C(=O)NCC4CCCO4)c(=N)n(C4CCCC4)c3nc12 (stereo not drawn)	.	18µM	?	?	.	.
COc1ccc(C(=O)N[C@H](C(=O)Nc2sccc2C(N)=O)C(C)C)cc1	?	.	.	?	.	.
COc1ccc(CNC(=O)C2CCN(S(=O)(=O)Cc3ccccc3)CC2)cc1	?	/	/	.	/	/
CN(C(=O)c1cccc(NC(=O)Cc2ccc([N+](=O)[O-])cc2)c1)C1CCCCC1	21µM	.	.	15µM	.	.
Cc1ccc2[nH]c(=O)c(CN(CCCN3CCOCC3)C(=O)NC3CCCCC3)cc2c1	.	.	.	.	.	.
CCOC(=O)N1CCN(C(=O)c2ccc(Cl)c(S(=O)(=O)N3CCOCC3)c2)CC1	.	.	.	.	.	.
CN(C)CCn1c(=O)n(Cc2ccco2)c(=O)c2c3c(sc21)CCCCC3	?	.	?	?	.	?
CCN(CC)S(=O)(=O)c1ccc(/C=C/C(=O)Nc2cccc(F)c2)cc1	20.6µM	.	.	20.6µM	.	?
CCCCCCCCCCCCCCCCCCN(CCCCCCCCCCCCCCCCCC)c1ccc(/C=C/c2ccc(C=O)cc2)cc1	.	/	/	.	/	/
O=C(COc1ccccc1)Nc1nnc(-c2ccc(Cl)cc2)o1	?	.	.	?	.	.
CCc1ccc(-c2nc3cc(NC(=O)c4ccc(F)cc4)ccc3o2)cc1	.	/	/	?	/	/
COc1cccc(/C=N/NC(=O)CSCC(=O)Nc2ccccc2)c1O	4.5µM	?	.	3.2µM	.	.
COc1ccc(N2CCN(Cc3cc(=O)oc4cc(C)c(Cl)c(C)c34)CC2)cc1	15µM	.	?	9.2µM	.	.
CC(C)(C)OC(=O)N(CCc1ccccc1)Cc1ccccc1OCc1cccc(NC(=O)C2CCC2)c1	16.4µM	.	.	13µM	.	/
CCOC1=C2CN(S(=O)(=O)c3ccc(C)cc3)[C@H](c3ccc(CC)cc3)C[C@@H]2N(S(=O)(=O)c2ccc(C)cc2)[C@H](c2ccccc2)C1	?	/	/	?	.	/
CCN(CC)c1nc(OCCNC(=O)Nc2ccccc2)nc(N(CC)CC)n1	?	.	?	?	-63.4	?
CCOc1ccc(NS(=O)(=O)c2cc3c(cc2C)N(C)CCO3)cc1	21µM	.	.	21µM	.	.
CC[C@]12c3[nH]c4cc(CCC(=O)N(C)C)ccc4c3CCN1C(=O)[C@@H](CC(=O)NCC13CC4CC(CC(C4)C1)C3)C[C@@H]2C(=O)N1CCN(C(=O)c2ccco2)CC1	?	.	.	16µM	.	?
CCOC(=O)C1=CCN(S(=O)(=O)c2ccccc2Br)C1c1ccc(F)cc1 (stereo not drawn)	?	/	/	?	.	/
O=S1(=O)CCN(CCCCc2ccccc2)CC1	.	/	/	.	.	/
Cn1c(NCc2ccccc2)nc2cc(-c3ccccc3)sc2c1=O	?	/	/	?	.	/
O=C(NCc1ccco1)c1cccnc1-c1nc2ccccc2s1	21µM	.	.	29µM	.	.
COc1ccc(C(=O)NCC2Cc3cccc(-c4ccc(S(C)(=O)=O)cc4)c3O2)c(OC)n1 (stereo not drawn)	.[9.04 µM]	/	/	.	/	/
O=C(CSc1nc(=O)n(CCN2CCOCC2)c2c1CCCC2)Nc1ccc(F)cc1F	.	.	.	.	.	.
SMILES	DT40 TDP1 CPT	SW480 rerep	MCF10A rerep	TDP1 cell noCPT	IL1B secr inh	Chronic BCR inh
O=C(CCN1C(=O)C2CCCCC2C1=O)Nc1ccc(Br)cc1F (stereo not drawn)	.	?	.	.	.	?
CCCCn1c(N)c(N(CCOC)C(=O)c2cccc(-n3cnnn3)c2)c(=O)[nH]c1=O	.	.	.	.	.	.
CC1=C(C(=O)Nc2ccccc2C)C(c2ccc(C)o2)C2=C(CCCC2=O)N1 (stereo not drawn)	.	.	?	.	.	.
Cc1ccccc1NC(=O)N1CCCC(c2nc(-c3ccc(C(C)C)cc3)no2)C1 (stereo not drawn)	15.8µM	.	14.6µM	35.5µM	-76.5	?
Cc1ccc2nc(-c3cccc(SC4CCCCC4)c3)c(NC3CCCCC3)n2c1	21µM	.	.	16µM	.	.
CCCCNC(=O)C[C@@H]1C[C@@]2(C(=O)OC)CCCCC=C2N(Cc2ccc(Cl)cc2Cl)C1=O	?	/	/	16µM	.	/
CCOc1ccc(N2C(=O)CC(SCc3nc4ccccc4[nH]3)C2=O)cc1 (stereo not drawn)	16µM	.	.	?	.	.
CCOc1ccc2oc(C(=O)NCC(c3ccco3)N(C)C)c(C)c2c1 (stereo not drawn)	16µM	.	?	23µM	.	.
CCCCC(=O)Nc1ccc(C(=O)NNC(=S)NC(=O)c2ccco2)cc1	13µM	.	.	23µM	.	.
N=c1c(S(=O)(=O)c2ccc(Br)cc2)cc2c(=O)n3ccccc3nc2n1Cc1ccco1	9.2µM	.	?	6.5µM	?	.
Cc1[nH]c2ccc(C(=O)NC3CCC(C)CC3)cc2c1C (stereo not drawn)	?	.	.	11.6µM	.	?
CCC(CC)C(=O)c1c[nH]c(C(=O)N2CCN(c3ccccc3)CC2)c1	.	.	.	.	.	.
COc1ccc(NC(=O)CN(c2ccccc2OC)S(C)(=O)=O)c(OC)c1	.	/	/	.	/	/
CN(C)c1ccc(/C=C/c2ccncc2)cc1	.	?	?	25.9µM!	.	?
Cn1c(=O)c2c([nH]c(=O)n2Cc2ccc(Cl)cc2Cl)n(C)c1=O	.	/	/	.	/	/
CN(C)CCCSc1nc(-c2ccccc2)nc2c1CCC2	?	.	.	?	-53	.
Cc1ccn2c(C(=O)CSc3ccccc3)c(C)nc2c1	8.2µM	.	?	8.2µM	.	.
CCOC(=O)c1c(S(=O)(=O)NCC(=O)N2CCN(c3cc(C)ccc3C)CC2)c(C)n(C)c1C	?	/	/	?	/	.
COc1ccc(Nc2nc(N3CCN(S(C)(=O)=O)CC3)nc3ccccc23)c(OC)c1	?	.[1.84 µM]	.	?	.	?
Cc1cc(C)c2nc(NNC(=O)c3ccc(S(=O)(=O)N4CCc5ccccc5C4)cc3)sc2c1	5.2µM	12µM	?	4.6µM	.	?
O=C1NC(=Nc2ccccc2)S/C1=C/c1cccs1	.	.	.	?	.	?
Clc1ccc(SCCCN2CCCCC2)cc1	.	.	.	?	.	.

Source: PubChem BioAssay (National Center for Advancing Translational Sciences (NCATS))
